Our source for the inhibition values is PubChem BioAssay AID1063 (University of Pittsburgh Molecular Library Screening Center, 2008).

Each structure is given as a SMILES string. The campaign covered roughly 200,000 compounds. About 18,000 (9%) were called active. This excerpt belongs to a sample that is enriched for actives. Values without a mark were called inactive. Cut-off read from the data, not from the text of the source: active = inhibition above about 50%; inactive = the rest.

A short description of this test: antileishmanial activity against promastigotes – primary screen (AID 1063).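 Note: promastigotes grown with compound for 44 hours at 28 °C.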 The conditions noted are these: Leishmania major promastigotes, resazurin fluorescence viability; at 10 µM; active compounds read high. For orientation: Resazurin is reduced to fluorescent resorufin, in cell work by metabolically active cells.
Regarding `CC(=O)c1cccc(-n2nnnc2SCC(=O)NNC(=O)C2CCCCC2)c1`, the inhibition was -7.09%. In the case of `Cn1c(=O)cc(OCC(=O)N2CCN(c3ccccc3F)CC2)c2ccccc21`, the inhibition was -1.08%. As for `CCO[C@H]1OC(C(=O)N2CCCCCCC2)=C[C@@H](c2ccc(C(F)(F)F)cc2)[C@@H]1CCCO`, the inhibition was -8.31%. For the compound `Cc1ccccc1CSCCNC(=O)c1ccc(Cl)c(S(=O)(=O)N2CCOCC2)c1`, the inhibition was 25.1%. Regarding `COc1ccc(CNCCCO)cc1OC`, the inhibition is -3.13%. As for `CC(C)(C)c1ccc(C(=O)NCCC(=O)NCc2ccco2)cc1`, the inhibition is -5.5%. Take `O=C(Cn1c(-c2ccccn2)nc2ccccc21)NCCN1CCOCC1`: the inhibition is -2.96%. For `O=C(Nn1c(-c2ccccc2)nc2ccccc2c1=O)c1ccc([N+](=O)[O-])cc1`, the inhibition was -4.12%. Consider `COc1ccc(NC(=S)NCCN2CCC(C)CC2)cc1`, for which the inhibition is 23.9%. On to `O=C(Cc1ccccc1)NNC(=O)C1CCN(c2ncccn2)CC1`, for which the inhibition was -9.12%.

Take `CC(=O)NCCC(=O)Nc1nc(C)c(Cc2ccc3c(c2)OCO3)s1`: the inhibition is 55.9% (active). For the compound `COc1ccc(OC)c2[nH]c(=O)c(CCNC(=O)C(=O)c3c[nH]c4ccccc34)cc12`, the inhibition is -6.77%.

As for `COc1ccc(O[C@H]2C=C[C@@H](c3ccccc3)O[C@@H]2CO/N=C/C[C@@H]2C=C[C@H](OC(C)=O)[C@@H](COC(C)=O)O2)cc1`, the inhibition was 5.12%.

As for `COc1nc(N=C(N)N)nc2c(C)cccc12`, the inhibition is 29%.

As to `CNC(=O)NC(=O)C(OC(=O)c1cccc(S(=O)(=O)N2CCCCC2)c1)c1ccccc1` (stereo not given), the inhibition is 63.2% (active). Turning to `CS(=O)(=O)N1CCc2cc(C(=O)Nc3ccccc3)ccc21`, the inhibition is -3.72%.

Regarding `COc1ccc(C2CC(=O)Nc3sc(=N)c4c(N)c(C#N)c(N)nc4c32)cc1OC` (stereo not given), the inhibition was -5.32%.

In the case of `O=C(O)CCn1c(SCc2cc(=O)n3ccccc3n2)nc2ccsc2c1=O`, the inhibition was -0.88%.

Consider `CCCCCc1ccc(-c2ccc(OCC)cc2)nc1`, for which the inhibition was -7.26%. In the case of `Cc1ccc(C)c(NC(=O)CCC(=O)N/N=C2/CC(=O)CC(C)(C)C2)c1`, the inhibition was -2.4%. As for `CC(C)(C)CN1CCNC(=O)C1CC(=O)NC1Cc2ccccc2C1` (stereo not given), the inhibition was -0.33%. To `CCn1cc(C(=O)NCCCN2CCCCCC2)c(=O)c2cc(S(=O)(=O)N3CCc4ccccc4C3)ccc21` belongs 89.7% (active); to `O=C(C1CCN(S(=O)(=O)c2ccc(Br)s2)CC1)N1CCN(C2CCCCC2)CC1`, 59.6% (active).

For `Cc1nc(N2CCC(C)CC2)c2c(C)c(C(=O)Nc3cc(F)ccc3C)sc2n1`, the inhibition was 72.2% (active). Consider `Cc1cccc(C(=O)NCC(=O)OCC(=O)N2CC3(C)CC2CC(C)(C)C3)c1` (stereo not given), for which the inhibition is 43.9%. For `CC(=O)Nc1ccc(OCC(O)CN2CCN(c3ccccc3Cl)CC2)cc1` (stereo not given), the inhibition is -1.4%. For the compound `COc1ccc(NC(=S)Nc2ccccc2Cl)cn1`, the inhibition was 6.52%. In the case of `COc1ccc(NC(=O)COC(=O)c2ccncc2)c(OC)c1`, the inhibition was -3.38%. Next, `COCCCNC(NC(=O)c1ccc(OC)cc1)C(Cl)(Cl)Cl` (stereo not given): -5.56%; `CC1(C)C2CC=C(/C=N/NC(=O)C3CC3)C1C2` (stereo not given): 99.3% (active); `Cc1c(Cl)c([N+](=O)[O-])nn1CC(=O)NCC1CCCO1` (stereo not given): -3.45%. In the case of `COc1ccc(C)cc1NC(=O)C(OC(=O)c1cccc(S(=O)(=O)N(C)c2ccccc2)c1)c1ccccc1` (stereo not given), the inhibition is 97.6% (active). Regarding `Cc1c(Br)c([N+](=O)[O-])nn1CC(=O)Nc1sc2c(c1C(=O)OC(C)C)CCC(C)C2` (stereo not given), the inhibition is -5.92%. Regarding `O=[N+]([O-])/C(N=Nc1ccccc1)=N\Nc1ccccc1`, the inhibition was 0.84%. Take `COc1cccc2c1OCC(CN1CCN(C3CCCCC3)C(CCO)C1)=C2` (stereo not given): the inhibition was 11.6%. As to `COCCCNC(=S)N(Cc1ccccc1)Cc1ccc(F)cc1`, the inhibition is 9.14%. In the case of `Cc1nn(Cc2ccc(Cl)cc2)c(Cl)c1/C=N/NC(=O)CNc1ccccc1F`, the inhibition is 8.05%. As to `Cc1c(NC(=S)NC(=O)CCc2ccccc2)c(=O)n(-c2ccccc2)n1C`, the inhibition is -2.93%. Regarding `COc1ccc(CCNC(=O)COC(=O)/C=C/c2cccs2)cc1OC`, the inhibition is 4.8%.

On to `O=C(NC1CCCC1)C(c1ccc(N2CCOCC2)cc1)N(C(=O)c1ccco1)c1ccccc1F` (stereo not given), for which the inhibition is 3.7%. As to `CC(C)(C)C(=O)CSc1nc2ccccc2o1`, the inhibition is 4.86%. On to `CSc1ccc(/C=N\NC(=O)CC(=O)NC(C)C)cc1`, for which the inhibition was 3.48%. For `O=C(CSc1nnc2scc(-c3ccc(F)cc3)n12)NCc1ccco1`, the inhibition was -2.03%. To `CCOc1cc(NC(=O)c2ccccn2)c(OCC)cc1NC(=O)c1ccc(OC)cc1` belongs -3.96%. In the case of `Cc1cc(C)c(NC(=O)c2oc3ccccc3c2COc2ccccc2)c(C)c1`, the inhibition is 62.7% (active).

As to `CCOC(=O)C(C)n1nc(-c2ccccc2)c2ccccc2c1=O` (stereo not given), the inhibition was 12.5%. Take `COc1ccc(CCNC2=C(Cl)C(=O)N(Cc3ccccc3)C2=O)cc1OC`: the inhibition was 8.4%. For `COCCn1nnnc1C(c1ccccc1Cl)N1CCN(c2ccccc2OC)CC1` (stereo not given), the inhibition was -0.67%. Consider `COC(=O)C1=C(C)N(C)C(=O)NC1c1ccc([N+](=O)[O-])o1` (stereo not given), for which the inhibition is 15.2%.

Consider `Cc1cc(C)cc(OCC(=O)Nc2nc3ccc([N+](=O)[O-])cc3s2)c1`, for which the inhibition was -2.84%. `O=C(N/N=C/c1ccc([N+](=O)[O-])o1)c1cccc(S(=O)(=O)N2CCOCC2)c1`: the inhibition was 99.2% (active). Consider `O=c1c2c(nc3n1CCCCC3)sc1c(O)cccc12`, for which the inhibition was -1.41%. Next, `Clc1cccc(CN2COc3c(cc(Cl)c4cccnc34)C2)c1`: 101% (active); `O=[N+]([O-])c1cccc(-c2nnc3c4ccccc4c4ccccc4n23)c1`: 22%; `O=C(COc1ccc(Cl)cc1)NCc1nnc(SCC(=O)NCC2CCCO2)o1` (stereo not given): -8.43%. Regarding `Cc1ccc(N=Nc2c(C)[nH]n(-c3ccccc3)c2=O)cc1`, the inhibition is -5.3%. With `Cc1ccc(/C=N/NC(=O)Cn2ccc(C(F)(F)F)n2)o1`, the inhibition was -8.92%.

Take `O=C(CSc1nn(-c2ccc(F)cc2)c(=S)s1)NC1CCS(=O)(=O)C1` (stereo not given): the inhibition is 2.16%. Take `Cc1ccc(C(C)(C)C)c(OCCCCN2CCCC2)c1`: the inhibition is 87.1% (active). In the case of `O=C(CCCCCNC(=O)c1ccccc1)N/N=C/c1ccccc1`, the inhibition is -3.34%.

With `CCOC(=O)CSC1=N/C(=C/c2ccc(-n3cncn3)cc2)C(=O)N1C(C)=O`, the inhibition was 8.27%. Consider `COc1cccc(NC(=O)C(C)Oc2ccccc2)c1` (stereo not given), for which the inhibition is -5.27%.

`COc1ccc(NC(=O)CN2C(=O)CSC2=O)cc1`: the inhibition was -6.2%. Take `COc1ccc(CC(NC(C)=O)C(=O)NC2CCN(C(=O)C3CC3)CC2)cc1OC` (stereo not given): the inhibition is -1.59%. Next, `O=c1c([N+](=O)[O-])cccn1Cc1ccc(F)cc1Cl`: 13.1%; `O=C(COC(=O)c1ccc(Cl)nc1)NCc1cccs1`: -8.06%; `O=C1c2cccnc2C(Nc2ccc(S(=O)(=O)N3CCCCCC3)cc2)N1Cc1ccccc1` (stereo not given): 54.9% (active).

Regarding `CCN(CC)CCCNC(=O)c1cc(-c2cccc(Cl)c2)on1`, the inhibition is 87.4% (active). Regarding `CCC(=O)NCCc1nc2ccccc2n1CC`, the inhibition is -0.68%. Next, `O=C(NCC1CCCO1)c1ccc2ccccc2n1` (stereo not given): -4.29%. To `COc1ccc(OC)c(C2C3=C(N=c4s/c(=C\c5cccc(O)c5)c(=O)n42)c2ccccc2CC3)c1` (stereo not given) belongs 75.7% (active); to `Cc1cc(C)nc(Nc2ncn[nH]2)n1`, -7.12%; to `COc1ccc(NC(=O)N2CCC(Cc3ccccc3)CC2)cc1`, -0.62%. For the compound `Cc1nnc(SCC(=O)N2CCc3ccccc3C2)s1`, the inhibition was -1.97%. Consider `Cc1ccc(C(=O)Cn2cccn2)cc1`, for which the inhibition is -1.93%. Next, `COc1ccc(/C=N/NC(=O)Nc2ccc3nsnc3c2)c(OC)c1`: -1.6%; `CCOc1ccc(NC(=O)CN(C)CC(=O)Nc2cccc(Cl)c2C)cc1OCC`: 84.2% (active). To `O=C(NNC(=O)c1ccc(Cl)cc1Cl)c1cccs1` belongs -10.1%. Take `CCNC(=S)Nc1cccc(Cl)c1C`: the inhibition was -6.44%. In the case of `CCOC(=O)c1cnc(Nc2nc3ccccc3o2)nc1CSC(=S)N1CCCCC1`, the inhibition is 56.7% (active). Regarding `CCCCC(O)(CCCC)C(=O)NN(C(=O)CCl)c1ccccc1`, the inhibition is 54.5% (active).

As for `Cc1ccccc1NS(=O)(=O)CCCCC(Cl)(Cl)Cl`, the inhibition was 5.47%. With `Cc1cc(/C=N/NC(N)=O)c(C)n1C1CCCCC1`, the inhibition is 2.71%. `CCN=c1sc(C(=O)Nc2ccccc2)c(C)n1CC`: the inhibition is -3.21%.

`Cc1ccc(N(Cc2cc3ccccc3[nH]c2=O)C(=O)c2cccs2)cc1`: the inhibition was 75.4% (active). On to `COc1cc(NC(=O)c2ccccc2NS(=O)(=O)c2ccc(Cl)s2)cc(OC)c1`, for which the inhibition was 74.3% (active). For the compound `CN(C)c1ccc(C(CC(=O)O)C(=O)O)cc1` (stereo not given), the inhibition was -3.91%. On to `COc1cccc2c(=O)n(CC(=O)N3CCCCCC3)ccc12`, for which the inhibition is -6.35%. Consider `Cc1cccc2c1N(CC(=O)OC(C)C)C(=O)C2=O`, for which the inhibition is -12.8%. In the case of `O=C(N/N=C/c1ccc(OCc2ccccc2)cc1)c1ccc(O)cc1`, the inhibition is 12.5%. `COC(=O)C1=C(C(=O)OC)C(c2cc([N+](=O)[O-])ccc2O)c2sc(=O)[nH]c2S1` (stereo not given): the inhibition is -11.4%. For `COC(=O)COc1ccc(S(=O)(=O)N2CCOCC2)cc1`, the inhibition is -7.05%. Take `COC(=O)c1ccc(COC(=O)c2cnccn2)cc1`: the inhibition was -1.35%. With `CCC(C(=O)Nc1ccc2c(c1)OCCO2)c1ccccc1` (stereo not given), the inhibition is 4.21%. In the case of `CC(Nc1nc(N2CCOCC2)nc2ccccc12)c1ccccc1` (stereo not given), the inhibition is 54.2% (active).

A word on the inhibition: it is the change of the read-out against control, counted positive when it falls.
